Source: PubChem BioAssay (several laboratories)
CYP2C19 inhib: human CYP2C19 inhibition. CYP2C19 Supersomes, luciferin-H EGE luminescence, 30 min. AID 778. P33261. 96,000 compounds, 21% hits. inhibition, % at 5 µM;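 active = CYP2C19 inhibition above a set limit at 5 µM in the primary screen, cut at about 50% in these data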;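 note: plate controls were negative control wells for no effect and 2.5 mM tranylcypromine positive control for full effect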
Measles CPE: protection of cells from measles virus; 140,000 compounds, 1.5% hits; protection (pct of control), % at 4 µM; Measles virus-infected cells, CPE protection, absorbance; in the data active = protection mostly above about 24%, no sharp cut-off; inactive = mostly below about 26%
CYP2C19 activ: activators of human cytochrome P450 2C19 | recombinant CYP2C19, luciferin-H EGE luminescence; active compounds read high; 0 = fully inhibited enzyme, 1 = untreated enzyme | activation factor at 5 µM | 96,000 tested, under 10 active | AID 1025;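 active = activation factor of at least 2 at 5 µM in the primary screen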;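 note: 0 = wells with 2.5 mM tranylcypromine and 1 = vehicle-only wells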
CYP2C9 inh: human CYP2C9 inhibition; inhibition, % at 5 µM; 96,000 compounds, 20% hits; P11712; CYP2C9 Supersomes, luciferin-H conversion, luminescence;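 active = blocking of liver enzyme CYP2C9 beyond about 50% at 5 µM, limit read from the data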
Target sequence (P11712 whole entry, looked up): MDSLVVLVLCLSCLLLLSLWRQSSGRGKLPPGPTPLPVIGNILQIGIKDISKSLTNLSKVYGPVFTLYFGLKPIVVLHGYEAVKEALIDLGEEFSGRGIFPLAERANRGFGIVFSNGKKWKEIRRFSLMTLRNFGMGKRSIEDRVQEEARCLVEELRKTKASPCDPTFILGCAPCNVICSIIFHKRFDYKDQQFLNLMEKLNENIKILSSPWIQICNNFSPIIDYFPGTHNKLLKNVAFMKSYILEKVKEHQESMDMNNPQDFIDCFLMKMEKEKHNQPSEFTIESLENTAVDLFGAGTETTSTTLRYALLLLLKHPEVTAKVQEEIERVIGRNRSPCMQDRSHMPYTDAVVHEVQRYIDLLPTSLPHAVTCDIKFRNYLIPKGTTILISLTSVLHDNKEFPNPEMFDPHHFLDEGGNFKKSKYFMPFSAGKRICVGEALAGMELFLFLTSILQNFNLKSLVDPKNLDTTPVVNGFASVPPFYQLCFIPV
CYP2C9 act: activators of human CYP2C9; P11712; recombinant CYP2C9, luciferin-H conversion, luminescence; active compounds read high; factor 1 = untreated enzyme, 0 = blocked; activation factor at 5 µM; 96,000 compounds, 1.4% hits; AID 1024;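 active = activation factor of 2 or more for CYP2C9 at a 5 µM dose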;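 note: 0 = sulfaphenazole-blocked wells and 1 = vehicle-only wells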
* marks the source's active call; other numbers are inactive results; nt = no result shown. In the library only some 22% were active in any assay of this set; here they are far more common.

SMILES | CYP2C19 inhib | Measles CPE | CYP2C19 activ | CYP2C9 inh | CYP2C9 act
CC(=O)c1c(C)[nH]c(C(=O)CSc2nnc(-c3ccccc3)o2)c1C | 57* | 11 | 0.4 | 28 | 0.7
CCOc1ccc(OCC)c(NC(=O)Nc2ccc3c(c2)N(C)C(=O)CS3)c1 | 58* | 0 | 0.4 | 37 | 0.6
Nc1nnc(SCC(=O)OCc2ccccc2)s1 | nt | 14 | nt | nt | nt
Cc1ccc(S(=O)(=O)NCCC(=O)O)cc1 | 2 | 48 | 1 | -21 | 1.2
O=C(Nc1ccccc1)NC1(C(=O)NCc2ccco2)CCCCC1 | 15 | 4 | 0.9 | 40 | 0.6
COc1ccc(NC(=O)CCc2ccccc2)cc1NC(=O)c1ccco1 | 62* | 8 | 0.4 | 66* | 0.3
CCOC(=O)CN(C(=O)CNC(=O)c1cccs1)C(C(=O)NC1CCCC1)c1cccnc1 (stereo unspecified) | 17 | 3 | 0.8 | 12 | 0.9
CC1CCc2sc(NC(=S)NC(=O)c3ccccc3)c(C#N)c2C1 (stereo unspecified) | nt | 2 | nt | nt | nt
CC(=O)N1CCc2cc(S(=O)(=O)NCCC(=O)NC3CCN(Cc4ccccc4)CC3)ccc21 | -2 | 23 | 1 | 10 | 0.9
CCCNCc1nnc(-c2ccccc2Cl)o1 | nt | 9 | nt | nt | nt
CCCC1=C(C(=O)OCC)C(/C=C/c2ccccc2)n2ncnc2N1 (stereo unspecified) | 91* | 6 | 0.1 | 52* | 0.5
CC(OC(=O)C1CCN(S(=O)(=O)c2ccc(Cl)cc2)CC1)C(=O)N1CCc2ccccc21 (stereo unspecified) | 66* | 27 | 0.3 | -85 | 1.8
CCOC(=O)c1cnc(-n2nc(C)cc2C)nc1NC(C)c1ccccc1 (stereo unspecified) | nt | 6 | nt | nt | nt
CC(=O)Nc1nc2ccccc2n1Cc1ccccc1C | 82* | 2 | 0.2 | 13 | 0.9
Cc1cc(Cl)ccc1OC(C)C(=O)NCCc1ccc2c(c1)OCCO2 (stereo unspecified) | nt | 7 | nt | nt | nt
Cc1cccc(NS(=O)(=O)c2cc(C(=O)OCC(=O)Nc3cc(C)on3)ccc2C)c1 | 48 | 8 | 0.5 | 84* | 0.2
O=C(c1cc(Br)c(Br)s1)N1CCN(C/C=C/c2ccccc2)CC1 | 27 | 11 | 0.7 | 17 | 0.8
Cc1occc1C(=O)N/N=C/C1=C(N2CCOCC2)C(=C\c2ccc(Cl)cc2)/CC1 | nt | 5 | nt | nt | nt
CC(=O)c1ccc(OCC(O)CN(C)Cc2cccs2)cc1 (stereo unspecified) | 19 | 8 | 0.8 | -2 | 1
Cc1ccc(S(=O)(=O)N(CC(=O)NCc2ccncc2)C2CCCCC2)cc1 | 99* | 10 | 0 | 93* | 0.1
O=C(CCCOc1ccccc1)N1CCN(c2ccc(F)cc2)CC1 | 77* | 1 | 0.2 | 24 | 0.8
CCN(CC)S(=O)(=O)c1cccc(C(=O)N2CC(O)CC2C(=O)O)c1 (stereo unspecified) | -24 | 28* | 1.2 | -11 | 1.1
CCc1nccn1S(=O)(=O)c1cc(OC)c(Cl)cc1OC | nt | 7 | nt | nt | nt
O=C(Nc1ccc(S(=O)(=O)N2CCc3ccccc32)cc1)c1ccc2c(c1)OCO2 | 19 | 10 | 0.8 | 40 | 0.6
COc1ccc(C(=O)OC(C(=O)c2ccccc2)c2ccccc2)cc1 (stereo unspecified) | 58* | 20 | 0.4 | 78* | 0.2
SMILES | CYP2C19 inhib | Measles CPE | CYP2C19 activ | CYP2C9 inh | CYP2C9 act
Cc1ccc(NC(=O)c2nc[nH]c2C(=O)Nc2ccc(C)cc2)cc1 | -16 | 59* | 1.2 | -20 | 1.2
Cc1ccc(Nc2nc(-c3ccc(S(=O)(=O)N4CCCC4)cc3)cs2)cc1C | -12 | 4 | 1.1 | 54* | 0.5
O=C(CCn1c(=O)oc2ccccc21)N1CCN(C(c2ccccc2)c2ccccc2)CC1 | 4 | 10 | 1 | 66* | 0.3
CCOc1cccc(CN2CCN(c3cccc(C(F)(F)F)c3)CC2)c1O | 93* | 5 | 0.1 | 65* | 0.4
Cc1ccc(S(=O)(=O)Nc2nc(C)c(NC(=O)Nc3ccc(Cl)cc3Cl)s2)cc1 | 4 | 19 | 1 | 61* | 0.4
CC1CCCCN1S(=O)(=O)c1ccc(S(=O)(=O)N2CCN(c3ccccc3)CC2)cc1 (stereo unspecified) | 9 | 2 | 0.9 | 14 | 0.9
Cc1ccc(-n2c3c(c(O)c(-c4ccccc4)c2=O)C(=O)CC(C)(C)C3)cc1 | nt | 15 | nt | nt | nt
O=C(COC(=O)COc1ccccc1[N+](=O)[O-])NC1CCCC1 | nt | 13 | nt | nt | nt
N#CC(c1nc2ccccc2nc1N1CCCC1)S(=O)(=O)c1cccs1 (stereo unspecified) | 26 | 9 | 0.7 | 75* | 0.3
COc1cc(/C=C2/S/C(=N/S(=O)(=O)c3ccccc3)NC2=O)c([N+](=O)[O-])cc1OC | 7 | 3 | 0.9 | 99* | 0
COc1ccc(C(=O)CN2C(=O)C(C)(C)Oc3ccc(C(=O)N4CCCCCC4)cc32)cc1 | 57* | 20 | 0.4 | 78* | 0.2
CCC1Oc2ccccc2N(CC(=O)NCCC2=CCCCC2)C1=O (stereo unspecified) | 89* | 3 | 0.1 | 41 | 0.6
CN(C)/C=C1/C=C(c2ccccc2)OC1=O | 4 | 5 | 1 | -5 | 1
Cc1ccc(-n2c(=O)c3c(C)c(C)sc3n(Cc3cc(=O)n4ccccc4n3)c2=O)cc1C | nt | 3 | nt | nt | nt
Cc1onc(-c2ccccc2Cl)c1C(=O)Nc1cccc2cccnc12 | 76* | 20 | 0.2 | 46 | 0.5
COc1ccc(S(=O)(=O)Nc2ccccn2)cc1OC | 8 | 4 | 0.9 | -14 | 1.1
CCOc1cc(NC(=S)NCc2ccco2)c(OCC)cc1NC(=O)CC | nt | 10 | nt | nt | nt
CC(C)NC(=S)NCc1cccnc1 | nt | 51* | nt | nt | nt
COC(=O)c1c(NC(=O)CSc2nnc(-c3ccco3)n2Cc2ccccc2)sc(C)c1C | 18 | 6 | 0.8 | 62* | 0.4
OCCOCCNc1ncnc2sc(-c3ccccc3)cc12 | 64* | 6 | 0.4 | 59* | 0.4
CCNc1nc(NCc2ccccc2)nc(SCC(=O)Nc2ccccc2)n1 | nt | 13 | nt | nt | nt
c1ccc(C2(CNc3ccccn3)CCCC2)cc1 | 55* | 1 | 0.5 | 44 | 0.6
CCOC(=O)Nc1ccccc1C(=O)N1CCOCC1 | 2 | 8 | 1 | -5 | 1
Cc1nc2ccccc2c(=O)n1NC(=O)C1CCCCC1 | 6 | 2 | 0.9 | 12 | 0.9
COc1cccc(CN2CCN(C(=O)c3cccs3)CC2)c1OC | 50 | 25 | 0.5 | 16 | 0.8
SMILES | CYP2C19 inhib | Measles CPE | CYP2C19 activ | CYP2C9 inh | CYP2C9 act
O=C(COc1ccccc1)N1CCN(c2nnc(-c3ccccc3)c3ccccc23)CC1 | 74* | 12 | 0.3 | 74* | 0.3
Cc1ccc(-n2c3c(cc(C(=O)NC4CCSC4=O)c2=O)C(=O)CCC3)cc1 (stereo unspecified) | 6 | 11 | 0.9 | 17 | 0.8
CS(=O)(=O)Cc1nc2ccccc2oc1=O | 64* | 1 | 0.4 | 45 | 0.6
CCOC(=O)C1Cc2ccccc2C(=O)O1 (stereo unspecified) | 22 | 8 | 0.8 | 4 | 1
CCC(NS(=O)(=O)c1ccc(C)cc1)C(=O)Nc1ccc(NC(C)=O)cc1 (stereo unspecified) | 70* | 3 | 0.3 | 46 | 0.5
Cc1ccc(Cl)cc1Nc1nc(-c2sc(NC(=O)c3ccco3)nc2C)cs1 | 16 | 2 | 0.8 | 57* | 0.4
Clc1ccc(OCc2nc(-c3ccccn3)n[nH]2)cc1 | 65* | 6 | 0.3 | 51* | 0.5
